# Data published in publication PMC11062922 (Nature Chemical Biology, 2023).
# Like-named read-outs stand apart in the source and are kept apart here.
# System: CLK4
# Conditions: read-out: apparent Kd, n = 1
substance,measurement,setting,value
Lestaurtinib,potency estimated from few doses,"compound concentrations:100 nM and 1000 nM (sheet 'Lestaurtinib' of Supplementary Table 1),run:Lestaurtinib_02381_R3,Plate:MR004",51.1 nM
same,potency estimated from few doses,"compound concentrations:100 nM and 1000 nM (sheet 'Lestaurtinib' of Supplementary Table 1),run:Lestaurtinib_02407_R2,Plate:MR005",17 nM
same,potency estimated from few doses,"compound concentrations:100 nM and 1000 nM (sheet 'Lestaurtinib' of Supplementary Table 1),run:Lestaurtinib_02407_R3,Plate:MR005",22.9 nM
same,potency estimated from few doses,"compound concentrations:100 nM and 1000 nM (sheet 'Lestaurtinib' of Supplementary Table 1),run:Lestaurtinib_02422_R1,Plate:MR006",27.9 nM
same,potency estimated from few doses,"compound concentrations:100 nM and 1000 nM (sheet 'Lestaurtinib' of Supplementary Table 1),run:Lestaurtinib_02422_R3,Plate:MR006",48 nM
same,potency estimated from few doses,"compound concentrations:100 nM and 1000 nM (sheet 'Lestaurtinib' of Supplementary Table 1),run:Lestaurtinib_02437_R1,Plate:MR007",25 nM
same,potency estimated from few doses,"compound concentrations:100 nM and 1000 nM (sheet 'Lestaurtinib' of Supplementary Table 1),run:Lestaurtinib_02437_R2,Plate:MR007",71.7 nM
same,potency estimated from few doses,"compound concentrations:100 nM and 1000 nM (sheet 'Lestaurtinib' of Supplementary Table 1),run:Lestaurtinib_02438_R1,Plate:MR008",19.3 nM
same,potency estimated from few doses,"compound concentrations:100 nM and 1000 nM (sheet 'Lestaurtinib' of Supplementary Table 1),run:Lestaurtinib_02438_R3,Plate:MR008",141 nM
same,potency estimated from few doses,"compound concentrations:100 nM and 1000 nM (sheet 'Lestaurtinib' of Supplementary Table 1),run:Lestaurtinib_02443_R1,Plate:MR009",80.9 nM
same,potency estimated from few doses,"compound concentrations:100 nM and 1000 nM (sheet 'Lestaurtinib' of Supplementary Table 1),run:Lestaurtinib_02443_R2,Plate:MR009",75.8 nM
same,potency estimated from few doses,"compound concentrations:100 nM and 1000 nM (sheet 'Lestaurtinib' of Supplementary Table 1),run:Lestaurtinib_02473_R1,Plate:MR010",58 nM
same,potency estimated from few doses,"compound concentrations:100 nM and 1000 nM (sheet 'Lestaurtinib' of Supplementary Table 1),run:Lestaurtinib_02473_R2,Plate:MR010",35.2 nM
same,potency estimated from few doses,"compound concentrations:100 nM and 1000 nM (sheet 'Lestaurtinib' of Supplementary Table 1),run:Lestaurtinib_02482_R2,Plate:MR011",86.4 nM
same,potency estimated from few doses,"compound concentrations:100 nM and 1000 nM (sheet 'Lestaurtinib' of Supplementary Table 1),run:Lestaurtinib_02487_R2,Plate:MR012",73.6 nM
same,potency estimated from few doses,"compound concentrations:100 nM and 1000 nM (sheet 'Lestaurtinib' of Supplementary Table 1),run:Lestaurtinib_02496_R2,Plate:MR013",98.1 nM
same,potency estimated from few doses,"compound concentrations:100 nM and 1000 nM (sheet 'Lestaurtinib' of Supplementary Table 1),run:Lestaurtinib_02496_R3,Plate:MR013",54.4 nM
same,potency estimated from few doses,"compound concentrations:100 nM and 1000 nM (sheet 'Lestaurtinib' of Supplementary Table 1),run:Lestaurtinib_02566_R1,Plate:MR014",47.9 nM
same,potency estimated from few doses,"compound concentrations:100 nM and 1000 nM (sheet 'Lestaurtinib' of Supplementary Table 1),run:Lestaurtinib_02572_R1,Plate:MR015",74.6 nM
same,potency estimated from few doses,"compound concentrations:100 nM and 1000 nM (sheet 'Lestaurtinib' of Supplementary Table 1),run:Lestaurtinib_02572_R2,Plate:MR015",41.6 nM
same,potency estimated from few doses,"compound concentrations:100 nM and 1000 nM (sheet 'Lestaurtinib' of Supplementary Table 1),run:Lestaurtinib_02572_R3,Plate:MR015",53.8 nM
same,potency estimated from few doses,"compound concentrations:100 nM and 1000 nM (sheet 'Lestaurtinib' of Supplementary Table 1),run:Lestaurtinib_02577_R1,Plate:MR016",877 nM
same,potency estimated from few doses,"compound concentrations:100 nM and 1000 nM (sheet 'Lestaurtinib' of Supplementary Table 1),run:Lestaurtinib_02577_R2,Plate:MR016",830 nM
same,potency estimated from few doses,"compound concentrations:100 nM and 1000 nM (sheet 'Lestaurtinib' of Supplementary Table 1),run:Lestaurtinib_02584_R1,Plate:MR017",65.8 nM
same,potency estimated from few doses,"compound concentrations:100 nM and 1000 nM (sheet 'Lestaurtinib' of Supplementary Table 1),run:Lestaurtinib_02584_R2,Plate:MR017",67.9 nM
same,potency estimated from few doses,"compound concentrations:100 nM and 1000 nM (sheet 'Lestaurtinib' of Supplementary Table 1),run:Lestaurtinib_02584_R3,Plate:MR017",44.4 nM
same,potency estimated from few doses,"compound concentrations:100 nM and 1000 nM (sheet 'Lestaurtinib' of Supplementary Table 1),run:Lestaurtinib_02606_R1,Plate:MR019",78.2 nM
same,potency estimated from few doses,"compound concentrations:100 nM and 1000 nM (sheet 'Lestaurtinib' of Supplementary Table 1),run:Lestaurtinib_02606_R3,Plate:MR019",45.4 nM
same,potency estimated from few doses,"compound concentrations:100 nM and 1000 nM (sheet 'Lestaurtinib' of Supplementary Table 1),run:Lestaurtinib_02624_R2,Plate:MR020",79.1 nM
same,potency estimated from few doses,"compound concentrations:100 nM and 1000 nM (sheet 'Lestaurtinib' of Supplementary Table 1),run:Lestaurtinib_02624_R3,Plate:MR020",55.4 nM
same,potency estimated from few doses,"compound concentrations:100 nM and 1000 nM (sheet 'Lestaurtinib' of Supplementary Table 1),run:Lestaurtinib_02724_R2,Plate:MR021",62.7 nM
same,potency estimated from few doses,"compound concentrations:100 nM and 1000 nM (sheet 'Lestaurtinib' of Supplementary Table 1),run:Lestaurtinib_02724_R3,Plate:MR021",76.1 nM
same,potency estimated from few doses,"compound concentrations:100 nM and 1000 nM (sheet 'Lestaurtinib' of Supplementary Table 1),run:Lestaurtinib_02741_R3,Plate:MR023",62 nM
same,potency estimated from few doses,"compound concentrations:100 nM and 1000 nM (sheet 'Lestaurtinib' of Supplementary Table 1),run:Lestaurtinib_02748_R2,Plate:MR024",132 nM
same,potency estimated from few doses,"compound concentrations:100 nM and 1000 nM (sheet 'Lestaurtinib' of Supplementary Table 1),run:Lestaurtinib_02766_R3,Plate:MR027",69.4 nM
same,potency estimated from few doses,"compound concentrations:100 nM and 1000 nM (sheet 'Lestaurtinib' of Supplementary Table 1),run:Lestaurtinib_02768_R2,Plate:MR028",1150 nM
